Results taken from PubChem BioAssay.
Results filed as inconclusive are left out. Activity calls are given as the source filed them. Unless noted, the limit is not given here; nearly all actives have AC50 up to about 26 µM.

How the values were obtained:
[1] = growth inhibition of DIPG glioma cells, dose response, cell-based, SU-DIPG-XVII, MIPE5.0, CellTiter-Glo, qHTS (AID 1347060); settings: SU-DIPG-XVII viability, CellTiter-Glo ATP luminescence;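 as to AC50: cells exposed to compound for 48 hours before viability readout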
[2] = growth inhibition of DIPG glioma cells, dose response, cell-based, SU-DIPG-XIII, MIPE5.0, CellTiter-Glo, qHTS (AID 1347064; cut-off not given, nearly all actives have AC50 up to about 23 µM;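 as to AC50: cells exposed to compound for 48 hours before the viability read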); settings: SU-DIPG-XIII viability, CellTiter-Glo ATP luminescence
[3] = viability loss in pontine glioma line – cell-based, SU-DIPG-XXV, MIPE5.0, CellTiter-Glo, qHTS, dose response (AID 1347065); settings: CellTiter-Glo ATP luminescence;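 also: cells exposed to compound for 48 hours before ATP readout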
[4] = JHH-DIPG-1 glioma cell viability, MIPE5.0 library, CellTiter-Glo luminescence, qHTS (AID 1347067); settings: JHH-DIPG-1 glioma viability, CellTiter-Glo ATP luminescence;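 also: cells exposed to compound for 48 hours before readout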
[5] = SU-DIPG-XXV glioma cell viability, MIPE5.0 library, qHTS (AID 1347068; cut-off not given, nearly all actives have IC50 up to about 30 µM;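 as to IC50: cells exposed to compound for 48 hours before viability readout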)

SMILES	AC50 [1]	AC50 [2]	AC50 [3]	AC50 [4]	IC50 [5]	outcome [1]	outcome [2]	outcome [3]	outcome [4]	outcome [5]
O=C(/C=C/c1ccc2ccc(C(F)(F)F)cc2n1)c1ccncc1	4.17 µM (active)	1.48 µM (active)	2.95 µM (active)	2.35 µM (active)	7.42 µM (active)					
CNC(=O)c1ccc(Nc2ncc(C(F)(F)F)c(NCc3nccnc3N(C)S(C)(=O)=O)n2)cc1	4.68 µM (active)	5.25 µM (active)	3.72 µM (active)	4.68 µM (active)	2.35 µM (active)					
O=C(O)CC(C(=O)O)n1c(O)c(C2=c3cc(Br)ccc3=NC2=O)sc1=S (stereo not given)						inactive	inactive	inactive	inactive	inactive
CC1(C)CN(C(=O)c2ccc(-c3cccc4nc(NC(=O)C5CC5)nn34)cc2)C1						inactive	inactive	inactive	inactive	inactive
COc1cc2c(cc1OCCCN1CCCC1)N=C(N)C21CCC1						inactive	inactive	inactive	inactive	inactive
COC(=O)N(C)c1c(N)nc(-c2nn(Cc3ccccc3F)c3ncccc23)nc1N						inactive	inactive	inactive	inactive	inactive
Cc1cccc(Oc2cnc(=O)[nH]c2)c1						inactive	inactive	inactive	inactive	inactive
CCC(=O)N1CCOc2c(cc(-c3cc(OC)cc(OC)c3)cc2C(=O)N[C@H]2CCCN(C)C2)C1						inactive	inactive	inactive	inactive	inactive
COc1ccc(S(=O)(=O)N2CCc3cccc(-c4ccncc4)c32)cc1	0.468 µM (active)	0.295 µM (active)	0.332 µM (active)	0.332 µM (active)	0.833 µM (active)					
CC(=O)N[C@H]1CSSC[C@@H](C(N)=O)NC(=O)[C@H](C(C)C)NC(=O)[C@H](C)NC(=O)[C@H](Cc2cnc[nH]2)NC1=O						inactive	inactive	inactive	inactive	inactive
CO[C@@H](C)Cn1c(=O)n(C)c2cnc3ccc(-c4cncc(C(C)(C)O)c4)cc3c21	0.934 µM (active)	1.86 µM (active)	0.59 µM (active)	1.05 µM (active)	1.48 µM (active)					
Cn1ncc(Cl)c1-c1cc(C(=O)NC(CN)Cc2ccc(F)c(F)c2)oc1Cl (stereo not given)	14.8 µM (active)	5.9 µM (active)	0.661 µM (active)	18.6 µM (active)	16.6 µM (active)					
FC(F)(F)c1ccc(Nc2nc(-c3c(C(F)(F)F)nc4ccccn34)cs2)cc1	0.372 µM (active)	14.8 µM (active)	0.372 µM (active)	1.86 µM (active)	3.32 µM (active)					
O=C([C@@H](Cc1cccc(C(F)(F)F)c1)NS(=O)(=O)c1cc(F)c2c(c1)CCNC2)N1CCCC1						inactive	inactive	inactive	inactive	inactive
O=C(O)CNC(=O)c1nc(Cl)c2ccccc2c1O						inactive	inactive	inactive	inactive	inactive
COc1ccc(Cl)cc1-c1cc(=O)[nH]c(=S)n1CC(N)=O						inactive	inactive	inactive	inactive	inactive
c1ccc2c(-c3cnn4cc(-c5ccc(OCCN6CCOCC6)cc5)cnc34)ccnc2c1	12.9 µM (active)	14.4 µM (active)	9.1 µM (active)	10.2 µM (active)						inactive
COc1cc2c(NC3CCN(CC4CCCCC4)CC3)nc(N3CCCN(C(C)C)CC3)nc2cc1OCCCN1CCCCC1	14.8 µM (active)	18.6 µM (active)	13.2 µM (active)	20.9 µM (active)	5.25 µM (active)					
C=C1C[C@@H]2CC[C@@]34C[C@H]5O[C@H]6[C@@H](O3)[C@H]3O[C@H](CC[C@@H]3O[C@H]6[C@H]5O4)CC(=O)C[C@@H]3[C@@H](OC)[C@@H](C[C@H](O)CN)O[C@H]3C[C@H]3O[C@@H](CC[C@@H]1O2)C[C@@H](C)C3=C	0.0027 µM (active)	0.0428 µM (active)	0.00121 µM (active)	0.00959 µM (active)	0.00959 µM (active)					
CCc1cccc2c3c([nH]c12)[C@@](CC)(CC(=O)O)OCC3						inactive	inactive	inactive	inactive	inactive
CCS(=O)(=O)N1CCC([C@@H](C)n2c(C)c(C(=O)NCc3c(OC)cc(C)[nH]c3=O)c3ccccc32)CC1						inactive	inactive	inactive	inactive	inactive
CC[C@]12C=CCN3CC[C@@]4(c5cc([C@@]6(C(=O)OC)CC7C[C@@H](C(C)(F)F)CN(Cc8c6[nH]c6ccccc86)C7)c(OC)cc5N(C)[C@H]4[C@@](O)(C(=O)OC)[C@@H]1OC(C)=O)[C@@H]32 (stereo not given in full)	0.148 µM (active)	1.05 µM (active)	0.132 µM (active)	0.235 µM (active)	0.742 µM (active)					

SMILES	AC50 [1]	AC50 [2]	AC50 [3]	AC50 [4]	IC50 [5]	outcome [1]	outcome [2]	outcome [3]	outcome [4]	outcome [5]
Cc1ccc(NC(=O)c2ccc(CN3CC[C@H](N(C)C)C3)c(C(F)(F)F)c2)cc1Nc1nccc(-c2cncnc2)n1	10.2 µM (active)	14.4 µM (active)	16.2 µM (active)	11.5 µM (active)						inactive
O=C(Nc1cc(Oc2cc(F)c(NC(=O)C3(C(=O)Nc4ccc(F)cc4)CC3)cc2F)ccn1)C1CC1	14.8 µM (active)	13.2 µM (active)	9.34 µM (active)	13.2 µM (active)	18.6 µM (active)					
C[C@H](Nc1nc(N[C@H](C)C(F)(F)F)nc(-c2cccc(Cl)n2)n1)C(F)(F)F						inactive	inactive	inactive	inactive	inactive
Cn1cc(-c2ccc(S(=O)(=O)n3ccc(/C=C/C(=O)Nc4ccccc4N)c3)cc2)cn1	1.48 µM (active)	3.32 µM (active)	1.32 µM (active)	1.86 µM (active)	5.9 µM (active)					
CN[C@@H]1[C@@H](O)[C@@H](O[C@@H]2[C@@H](O)[C@H](O[C@H]3O[C@H](CN)[C@@H](O)[C@H](O)[C@H]3O)[C@@H](N)C[C@H]2NC(=O)C(O)CN)OC[C@]1(C)O (stereo not given in full)						inactive	inactive	inactive	inactive	inactive
N#Cc1ccnc(N2C(=O)CC[C@H]2C(=O)N(c2cncc(F)c2)C(C(=O)NC2CC(F)(F)C2)c2ccccc2Cl)c1 (stereo not given in full)						inactive	inactive	inactive	inactive	inactive
C=CC(=O)Nc1cccc(Oc2nc(Nc3ccc(N4CCN(C)CC4)c(F)c3)nc3[nH]ccc23)c1	2.63 µM (active)	5.25 µM (active)	1.86 µM (active)	9.34 µM (active)	0.833 µM (active)					
CC(C)c1cc(CNc2nc(Nc3cc(C4CC4)[nH]n3)cc(N3CCN(C)CC3)n2)on1	0.186 µM (active)	0.166 µM (active)	0.0833 µM (active)	0.468 µM (active)	0.525 µM (active)					
COCCOc1cnc2ccn([C@H](C)c3nnc4c(F)cc(-c5cnn(C)c5)cn34)c(=O)c2c1						inactive	inactive	inactive	inactive	inactive
O=C(O)CNC(=O)c1ncc(-c2cccc(Cl)c2)cc1O						inactive	inactive	inactive	inactive	inactive
C=C1C(=O)O[C@@H]2[C@H]3C(C)=CC[C@@]34O[C@@]4(C)CC[C@@H]12	11.8 µM (active)	11.8 µM (active)	9.34 µM (active)	8.33 µM (active)	20.9 µM (active)					
COc1ccc(N2C(=O)N(c3c(C)cccc3Cl)Cc3cnc(Nc4ccc(C5CCN(C)CC5)cc4OC)nc32)nc1	3.72 µM (active)	9.34 µM (active)	9.34 µM (active)	16.6 µM (active)	14.8 µM (active)					
CNCCn1c(=O)c2cc(OC)c(OC)cc2c2cnc3cc4c(cc3c21)OCO4	0.0215 µM (active)	1.71 µM (active)	1.52 µM (active)	0.481 µM (active)						inactive
COc1cc(N2CCC(O)CC2)ccc1Nc1cc(Nc2ccccc2S(=O)(=O)C(C)C)c2cc[nH]c2n1	23.5 µM (active)	10.5 µM (active)	7.42 µM (active)	16.6 µM (active)						inactive
NC(CC1c2ccccc2Oc2ccccc21)(C(=O)O)C1CC1C(=O)O (stereo not given)						inactive	inactive	inactive	inactive	inactive
Cc1cnc(Nc2ccc(F)cc2Cl)nc1-c1c[nH]c(C(=O)NC(CO)c2cccc(Cl)c2)c1 (stereo not given)	3.32 µM (active)	5.9 µM (active)	2.09 µM (active)	2.63 µM (active)	10.5 µM (active)					
COc1ccc2cc(OCC3(C(=O)O)CN(C(=O)c4ccc(F)cc4)C3)ccc2c1						inactive	inactive	inactive	inactive	inactive
CN(Cc1ccc(/C=C/C(=O)NO)cc1)CC12CC3CC(CC(C3)C1)C2	0.833 µM (active)	0.372 µM (active)	0.263 µM (active)	0.332 µM (active)	2.95 µM (active)					
Cc1[nH]c(/C=C2\C(=O)Nc3ccc(F)cc32)c(C)c1C(=O)NCCN1CCCC1	12.9 µM (active)	7.23 µM (active)	6.45 µM (active)	10.2 µM (active)						inactive
CCN(C(=O)c1ccccc1OC)c1cc2c(cc1N1CCNC[C@H]1C)n(C)c(=O)n2C						inactive	inactive	inactive	inactive	inactive
COc1ccc(S(=O)(=O)Nc2cc(-c3csc(C#N)c3)ccc2C)cc1	0.0742 µM (active)	0.166 µM (active)	0.148 µM (active)	0.0934 µM (active)	0.263 µM (active)					
CCc1c(-c2ccccc2C)nc2c(C#N)c[nH]n2c1=O						inactive	inactive	inactive	inactive	inactive
